Screening data: PubChem BioAssay, several laboratories
GASC-1 inh: inhibitors of human GASC-1 (JMJD2C) demethylase | inhibition, % at 2.35 µM | Q9H3R0 | 330,000 tested, 0.069% active | AID 2099 | GST-JMJD2C(1-420) H3K9me3 demethylation, DELFIA europium;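 active = more than half of a compound's replicate wells show inhibition beyond 50%, single wells judged on their own value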;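 note: signal counts dimethyl H3K9 product captured on neutravidin plate; 0% = median of DMSO wells and 100% = 0.3 times that DMSO median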
Target sequence (Q9H3R0 1-420 limits assumed): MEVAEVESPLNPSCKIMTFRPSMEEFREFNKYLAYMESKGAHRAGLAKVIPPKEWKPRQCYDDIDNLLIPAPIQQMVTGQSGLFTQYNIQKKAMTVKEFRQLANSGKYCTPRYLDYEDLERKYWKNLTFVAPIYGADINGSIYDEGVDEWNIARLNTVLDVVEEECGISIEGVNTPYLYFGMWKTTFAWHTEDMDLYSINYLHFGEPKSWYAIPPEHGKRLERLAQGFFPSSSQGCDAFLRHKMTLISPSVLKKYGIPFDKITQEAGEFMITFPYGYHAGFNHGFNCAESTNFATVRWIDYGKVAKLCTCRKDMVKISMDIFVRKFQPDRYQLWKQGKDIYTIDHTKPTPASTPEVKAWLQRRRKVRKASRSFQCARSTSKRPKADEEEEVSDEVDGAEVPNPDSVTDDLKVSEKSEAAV
PolyA inhibitor: blocks polyadenylation in yeast reporter cells. S. cerevisiae SKY197-pL101 polyadenylation reporter, beta-gal luminescence; efflux-impaired pdr1/pdr3 knockout yeast; score 100 = 6 SD above DMSO. activity score, % at 12 µM. 300,000 tested, 0.02% active;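 active = lowest replicate activity score at least 50, where 100 means six control SD above control mean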;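 note: yeast exposed to compound for 9 h at 30 °C; higher score means more reporter readthrough which indicates perturbed polyadenylation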
Efflux pump mplx: inhibitors of Candida antifungal efflux pumps expressed in yeast; S. cerevisiae Candida pump triplex, Nile Red efflux; inhibition, % at 10 µM; 330,000 tested, 0.44% active;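 active = plate passing quality check with inhibition over a set limit, or well fluorescence over plate mean plus 4 SD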;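 note: Nile Red retained in pooled yeast measured as flow cytometry median fluorescence; 0% = buffer negative control and 100% = Enniatin B positive control; higher means more Nile Red kept so more efflux inhibition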
HDAC3 inh: human HDAC3 inhibition | recombinant HDAC3, fluorogenic peptide/trypsin coupled, fluorescence | 320,000 tested, 0.15% active | inhibition, % at 8.3 µM | AID 2718; in the data active = inhibition above about 26%, passing the limit was not always enough
NALP1 yeast inh: blocks the NALP1 inflammasome reconstituted in yeast; 280,000 tested, 0.61% active; S. cerevisiae NALP1/ASC/caspase-1 growth, X-gal OD620, 72 h; AID 2071; inhibition, % at 10 µM; in the data active = inhibition mostly above about 24%, no sharp cut-off; inactive = mostly below about 32%
NALP3 yeast inh: NALP3 inhibition in yeast; inhibition, % at 10 µM; Yeast reconstituted NLRP3/ASC/caspase-1, beta-gal luminescence, 24 h; 330,000 tested, 0.39% active; AID 2825;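 active = inhibition of 50% or more; inactive = inhibition below 50%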;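 note: plate controls were induced DMSO wells for no effect and uninduced yeast grown without galactose for full effect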
An asterisk follows results filed as active; x = no result shown. The list is not random: actives were taken first. Their share in the collection is about 1.5%.

SMILES	GASC-1 inh	PolyA inhibitor	Efflux pump mplx	HDAC3 inh	NALP1 yeast inh	NALP3 yeast inh
Cn1c(=O)c(-c2ccccc2)nn2c3ccccc3nc12	52*	-10	0	6	x	-12
C=CCn1c(NCc2cc(C)ccc2O)nc2ccccc21	-12	1	0	4	-18	10
CCCc1nnc(NC(=O)CN2C(=O)c3ccccc3C2=O)s1	-14	5	0	-12	44*	10
COc1ccc(CN2CCNC(=O)C2CC(=O)N(C)Cc2nonc2C)c(F)c1 (centres undefined)	-5	4	0	-1	5	20
CCC/C(O)=C1\C(=O)CCCC1=NCCc1c(C)[nH]c2ccc(OC)cc12	-2	-4	0	-2	19*	2
CCOC(=O)N1CCN(C(=O)COC(=O)Cc2ccc(Cl)cc2)CC1	-3	-5	0	9	7	15
O=C(Nc1nccs1)c1cc(-c2ccco2)nc2ccccc12	4	3	1	-4	10	x
COC(=O)c1cccc(NC(=O)c2cccnc2C(=O)O)c1C	8	-14	0	-4	-13	12
Cc1cccc(OCCn2c(=S)[nH]c3ccccc32)c1	4	-13	0	-4	20	33
Cc1cccc(NC(=O)c2cc(S(=O)(=O)N3CCCC3)cn2C)c1	-7	-4	0	7	13	2
CCOC(=O)c1ccc(N2C(=O)CC(N3CCN(Cc4ccccc4)CC3)C2=O)cc1 (centres undefined)	21	-21	0	7	2	21
CN(C(=O)c1nn(C)c2c1CS(=O)(=O)c1ccccc1-2)c1cccc(Cl)c1	-3	-26	0	-5	27	-3
O=C(CC1SC(=O)N(c2ccccc2)C1=O)Nc1ccc(Br)cc1 (centres undefined)	-3	-37	0	50*	19	17
CCCc1nn(C(=O)c2ccccc2)c2c1C(=O)CC(C)(C)C2	-1	-10	0	72*	-8	28
Cc1cc2nc(-c3ccc(SCC(=O)N4CCc5ccccc54)nc3)[nH]c2cc1C	-4	6	0	-2	24*	-14
c1ccc(-c2nc3ccccc3[nH]2)cc1	10	-6	0	-11	5	48
Cc1onc(-c2ccccc2)c1C(=O)NC(C)c1ccccc1 (centres undefined)	-45	-18	0	-1	x	-11
c1cc(CNC23CC4CC(CC(C4)C2)C3)ccn1	40	-4	0	0	27*	4
CSc1nnc(Cc2cc(=O)[nH]c(=O)[nH]2)n1-c1cc(C)ccc1C	-13	-10	0	1	27	7
CN(C)CCNC(=O)C(=O)C1C(=O)Nc2ccccc21 (centres undefined)	-2	-13	0	-6	-1	12
CC(C)(C)OC(=O)NCCCCCNC(=O)c1[nH]cnc1C(=O)N[C@@H](Cc1ccccc1)C(=O)OC(C)(C)C	x	x	0	28*	x	-2
Cc1sc2ncnc(NCC3(N4CCOCC4)CCCCC3)c2c1C	5	13	0	x	44*	19
c1ccc2c(c1)COC(CNC1CCCCC1)OC2	1	x	0	10	0	13
Clc1ccc(OCCCCCN2CCOCC2)cc1	6	-17	0	9	-5	23
CCCC(=O)c1cc2c(cc1NC(=O)c1cccs1)OCCO2	3	-6	0	-3	27*	-15
SMILES	GASC-1 inh	PolyA inhibitor	Efflux pump mplx	HDAC3 inh	NALP1 yeast inh	NALP3 yeast inh
O=C(c1ccc(N2CCOCC2)cc1[N+](=O)[O-])N1CCOCC1	2	27	0	4	34*	15
CS(=O)(=O)c1nc(-c2ccco2)cc(C(F)(F)F)n1	1	-71	0	3	61*	37
CC(=O)Nc1ccc(S(=O)(=O)N(C)CC(=O)Nc2nc3ccccc3[nH]2)cc1	x	x	x	x	x	13
CCOc1ccc(N(CC(=O)NCC2CCCO2)S(=O)(=O)c2ccc(SC)cc2)cc1 (centres undefined)	-1	15	0	-2	34*	3
CC(NCc1ccc2c(c1)OCO2)C(=O)NC1CCCCC1 (centres undefined)	-18	2	0	-6	-8	17
CCCC(=O)n1nc(-c2ccccc2)nc1SC	18	-22	0	32*	-3	7
O=C(OCCc1cc2ccccc2c(=O)o1)c1ccc2c(c1)OCO2	14	x	0	2	x	23
CC(C)C(=O)Nc1ccc(-c2nc3ccccc3c(=O)o2)cc1	-24	-15	0	56*	8	2
Cc1ccc(N2CC(C(=O)N3CCN(Cc4ccc5c(c4)OCO5)CC3)CC2=O)cc1 (centres undefined)	-3	-15	0	5	16	14
COc1ccccc1NC1=C(N2CCCCC2)C(=O)c2ccccc2C1=O	-14	1	0	-6	80*	41
Cc1cccc(C)c1Nc1nnc(SCC(=O)c2ccc(Br)s2)s1	11	-17	0	27*	33	-3
Cc1ccc(S(=O)(=O)Nc2ccc(C(OC(=O)c3ccccc3[N+](=O)[O-])(C(F)(F)F)C(F)(F)F)cc2)cc1	-10	11	0	31*	23	7
Cc1cccc(N2C(=O)CC(Sc3nnc(C)s3)C2=O)c1 (centres undefined)	3	-5	0	8	35*	20
CCOc1ccc(S(=O)(=O)NCCSCc2ccco2)cc1	-3	1	0	0	0	19
CCCCn1c(N)c(N(CCC(C)C)C(=O)C2CC(=O)N(CCc3ccc(OC)c(OC)c3)C2)c(=O)[nH]c1=O (centres undefined)	0	19	0	3	x	21
Cc1ccc(C(=O)NCC(=O)OCc2nnc(-c3ccc([N+](=O)[O-])cc3)o2)s1	-6	x	0	-13	x	21
COC(=O)CC1C(=O)NCCN1C(=O)CSc1nc2ccccc2c(=O)n1CC(C)C (centres undefined)	-1	5	0	-5	34*	10
O=C(NCc1ccc(Cl)cc1)c1ccc(S(=O)(=O)N2CCCCC2)cc1	-6	x	0	-3	x	7
CC(=O)C1C(c2ccc(Cl)cc2)c2c(noc2C)CC1(C)O (centres undefined)	-2	4	0	-4	27	20
Nc1c(C(=O)CSc2nccn2-c2cccc(F)c2)c(=O)[nH]c(=O)n1C1CC1	-1	x	0	-9	x	6
CCOc1ccc(Oc2c(/C=N/NC(=O)COc3ccccc3OC)c(C)nn2-c2ccccc2)cc1	4	6	1	27*	19	2
Clc1cccc2c1Sc1ccccc1CC2N1CCNCC1 (centres undefined)	-4	4	1	-1	74*	13
CCCCN(C(=O)c1cc(S(=O)(=O)N2CCCCCC2)ccc1OC)c1ccccc1	1	-12	0	9	x	12
